Screens as filed in PubChem BioAssay.
Only some compounds are listed: those with a hit (about 2.6% of all), similar ones and a draw of the others.
HTT promoter inh = inhibits huntingtin promoter activity. HEK293 HTT promoter firefly luciferase reporter, 24 h. Potency, µM (titrated, usually from 57.5 µM), usual class: inhibitors. 0.93% of 48,000 active. AID 1508623; note: nearly all actives have a fitted effect of over 50% in size
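Firefly luciferase signal from promoter-reporter HEK293 cells was scaled between vehicle (0%) and zero RLU (-100%). Compounds were tested at final concentrations of up to 57.5 uM over 24 h at 37 degrees C. PTC124 at 50 uM final served as control inhibitor.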
NTMT1 inhibitor = NTMT1 methyltransferase inhibition; NTMT1 MTase-Glo SAH luminescence, purified enzyme; Q9BV86; 2.5% of 59,000 active; Potency, µM (titrated, usually from 114 µM), hits mostly inhibitors; note: nearly all actives have a fitted effect of over 65% in size
Target sequence (Q9BV86 whole entry, looked up): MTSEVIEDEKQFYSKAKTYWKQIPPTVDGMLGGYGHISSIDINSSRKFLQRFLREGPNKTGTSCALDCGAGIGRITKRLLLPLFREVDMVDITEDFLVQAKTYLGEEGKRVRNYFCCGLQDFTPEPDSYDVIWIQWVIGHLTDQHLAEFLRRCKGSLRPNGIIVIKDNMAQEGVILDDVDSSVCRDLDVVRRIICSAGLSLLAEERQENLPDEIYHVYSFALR
FH mod = Identification of activators of human fumarate hydratase by quantitative high-throughput screening; Fumarate hydratase, mitochondrial (Homo sapiens), P07954; FH coupled MDH/diaphorase resazurin fluorescence, 15 min; Potency, µM (series often up to 79.9 µM), most hits filed as inhibitors; 0.22% of 54,000 active; AID 1347055, 2019; note: the screen sought activators but most active calls are inhibition curves; nearly all actives have a fitted effect of over 45% in size
HTT-AS act = activators of huntingtin-antisense promoter activity; HEK293 HTT-AS promoter firefly luciferase reporter, 24 h; response scale: percent change from vehicle, -100% = no light; Potency, µM (top dose mostly 57.5 µM), most hits filed as activators; 0.24% of 48,000 active; note: nearly all actives have a fitted effect of over 55% in size
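HEK293 Fluc reporter, 2,500 cells/well, 24 h pre-culture; cpds up to 57.5 uM final, 24 h 37 degrees C; Dual-Glo, 10 min RT; normalized vehicle = 0%, zero RLU = -100%.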
Numbers stand for hits; ! = not confirmed by another sample. Calls come from the whole dose curve; as a rule, active = well fitted curve in the direction sought with a large enough effect; inconclusive = small, poorly fitted or top-dose-only effect, or another doubt; inactive = no such curve, though single readings can be large; an effect the other way counts as inactive or inconclusive.

Screening CCC(=O)Nc1cc(-c2nc3cc(C)cc(C)c3o2)ccc1C returned HTT promoter inh inactive, NTMT1 inhibitor inactive, FH mod inactive and HTT-AS act inconclusive.
Screening COc1ccc(-c2nc(Nc3ccc(F)c(F)c3)c3ccccc3n2)cc1 returned NTMT1 inhibitor inactive.
CCNC1(C(N)=O)CCN(c2ncnc3c2nc(-c2ccccc2Cl)n3-c2ccc(Cl)cc2)CC1 was read as NTMT1 inhibitor inconclusive and FH mod inactive.
For Cc1ccc(NC(=O)c2cc(-c3cccs3)on2)cc1C the results were HTT promoter inh inactive, NTMT1 inhibitor inactive, FH mod inactive and HTT-AS act 8.9µM.
Screening CCOC(=O)c1c(C)[nH]c(C)c1S(=O)(=O)N1CCC(C(=O)Nc2cc(C)ccn2)CC1 returned HTT promoter inh inactive, NTMT1 inhibitor inactive, FH mod inconclusive and HTT-AS act inactive.
COc1ccc(CCNC(=O)CCc2c(C)nc3c(-c4ccc(F)cc4)c(C)nn3c2C)cc1OC was read as HTT promoter inh inactive, NTMT1 inhibitor inactive, FH mod inactive and HTT-AS act inactive.
For CCOc1ccccc1CNC(=O)c1ccc2nc(N3CCC(C)CC3)sc2c1 the results were HTT promoter inh 1.8µM, NTMT1 inhibitor inactive, FH mod inactive and HTT-AS act inactive.
Screening CN1CCCN(C(=O)c2cccc(-c3ccc(/C=C4/C(=O)Nc5ccc(Cl)cc54)o3)c2)CC1 returned NTMT1 inhibitor 11.2µM.
Screening CCCOc1ccccc1C(=O)Nc1ccc(-c2nc3ccc(C)cc3s2)cc1 returned HTT promoter inh inactive, NTMT1 inhibitor inactive, FH mod inactive and HTT-AS act 2.24µM.
For NC1CCC(Nc2nc(Nc3ccc(C(=O)N4CCCCC4)cc3)c3ncn(-c4cccc(F)c4)c3n2)CC1 (configuration not stated) the results were HTT promoter inh inactive, NTMT1 inhibitor 39.8µM, FH mod inactive and HTT-AS act inconclusive.
Screening CC(=O)Nc1sc2c(c1-c1ncco1)CCNC2 returned NTMT1 inhibitor inactive.
Screening COc1ccc(C(=O)Nc2ccc(N3CCOCC3)c(C(F)(F)F)c2)cc1OC returned HTT promoter inh inactive, NTMT1 inhibitor inactive, FH mod inconclusive and HTT-AS act inactive.
`CC1=NN(c2ccc(C(=O)O)cc2)C(=O)/C1=C/c1ccc(-c2cc(C)c(C)cc2[N+](=O)[O-])o1` gave NTMT1 inhibitor 50µM.
`CCOc1cc2c(c(F)c1OCC)C(=N)N(CC(=O)c1cc(N3CCOCC3)c(OC)c(C(C)(C)C)c1)C2` gave HTT promoter inh inconclusive, NTMT1 inhibitor 32µM!, FH mod inactive and HTT-AS act inactive.
CN(C)CCOc1ccc(-c2nc(-c3ccc4c(c3)CC/C4=N/O)c(-c3ccncc3)[nH]2)cc1 was read as NTMT1 inhibitor 25.1µM and FH mod inactive.
Screening CNC(=O)CN1CCC(Oc2cc3c(Nc4cccc(Cl)c4F)ncnc3cc2OC)CC1 returned HTT promoter inh inconclusive, NTMT1 inhibitor 35.5µM, FH mod inactive and HTT-AS act inactive.
`Cc1nnc(-c2cnn(C)c2N)n1Cc1cncn1C` gave NTMT1 inhibitor inactive.
CCn1c(=O)c(-c2ccc(Cl)cc2Cl)cc2cnc(Nc3ccc(N4CCNCC4)c(F)c3)nc21 was read as NTMT1 inhibitor 50µM! and FH mod inactive.
O=C(NCCc1ccccc1)c1ccc(Cn2c(SCc3ccccc3F)nc3cccnc32)cc1 was read as HTT promoter inh inconclusive, NTMT1 inhibitor 89µM, FH mod inactive and HTT-AS act inactive.
CCCCNc1ncc2c(-c3ccc(CN4CCN(C)CC4)cc3)cn(C3CCC(O)CC3)c2n1 (configuration not stated) was read as NTMT1 inhibitor 79.4µM! and FH mod inactive.
`COc1cccc(C(=O)Nc2ccc(-c3nc4ccc(C)cc4s3)cc2)c1OC` gave HTT promoter inh inactive, NTMT1 inhibitor inactive, FH mod inactive and HTT-AS act inactive.
`Cc1ccccc1C(=O)N1CCc2cc(-c3nc(NC(=O)CC4CCCCC4)sc3C)ccc21` gave NTMT1 inhibitor inactive.
`COc1ccccc1NC(=O)CSc1nnc(-c2ccccc2C)o1` gave HTT promoter inh inactive, NTMT1 inhibitor inactive, FH mod inactive and HTT-AS act inconclusive.
Cc1ccc(Cn2c(SCc3ccc(C(=O)N4CCCCCC4)cc3)nc3ccncc32)cc1 was read as HTT promoter inh 32µM, NTMT1 inhibitor inactive, FH mod inactive and HTT-AS act inactive.
`COc1ccccc1-c1cc2nc(C)c(CCC(=O)NCCc3ccc(SC)cc3)c(C)n2n1` gave HTT promoter inh 20µM, NTMT1 inhibitor inactive, FH mod inactive and HTT-AS act inactive.
For CNC(=O)c1cc(Oc2ccc(NC(=O)c3cccc(C(F)(F)F)c3)cc2)ccn1 the results were NTMT1 inhibitor inactive and FH mod inactive.
COc1cccc(CN2CCc3nc(N4CCN(c5ncccn5)CC4)ncc3C2)c1 was read as HTT promoter inh 25µM, NTMT1 inhibitor inactive, FH mod inactive and HTT-AS act inactive.
`Cc1ccc2ncc(C(=O)Nc3cccc(C(F)(F)F)c3)c(=O)n2c1` gave HTT promoter inh inactive, NTMT1 inhibitor inactive, FH mod inactive and HTT-AS act inactive.
Screening S=P(c1ccccc1)(c1ccccc1)c1nc(CCCc2ccccc2)n2ccccc12 returned NTMT1 inhibitor inactive.
Screening Cc1ccc(C(N)=O)cc1Nc1nccc(-c2cn(C(C)C)c3cnccc23)n1 returned HTT promoter inh inconclusive, NTMT1 inhibitor 11.2µM, FH mod inactive and HTT-AS act inactive.
For COc1ccc(Nc2cc(C(=O)NCc3ccccc3)c3ccccc3n2)c(OC)c1 the results were HTT promoter inh inactive, NTMT1 inhibitor inactive, FH mod inactive and HTT-AS act inactive.
Screening COc1cccc(NCc2cccn2-c2nnc(N3CCC(C)CC3)s2)c1 returned HTT promoter inh 10µM, NTMT1 inhibitor inactive, FH mod inactive and HTT-AS act inactive.
Cc1cccc(OCC(=O)Nc2ccc(-c3nc4cc(C)ccc4o3)c(O)c2)c1 was read as HTT promoter inh inactive, NTMT1 inhibitor inactive, FH mod inactive and HTT-AS act 0.5µM.
For C=C1C(=O)OC[C@H]2C(C(=O)O)=CC3CC(C)(C)C[C@@]132 (some centres not stated) the results were NTMT1 inhibitor inactive and FH mod inactive.
CC(=O)NCCNc1cc(Cl)nn2c(-c3cccc(S(=O)(=O)N(C)C)c3)c(C)nc12 was read as NTMT1 inhibitor inactive and FH mod inactive.
For COc1ccc(-c2noc(CSc3nc4ccccc4[nH]3)n2)cc1 the results were HTT promoter inh inconclusive, NTMT1 inhibitor inactive, FH mod inactive and HTT-AS act inactive.
